Measurements from PubChem BioAssay AID1508600 (Functional Genomics Laboratory (NCATS/FGL), 2020).
The campaign covered roughly 53,000 sequences. About 3,700 (7%) were called active. Many of the other results were omitted from the sample, so actives are more common in it than they were. Values without a mark were called inactive.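 The calls were made as follows: active = gene knockdowns whose robust z-score for IL-1 alpha signal is at least 2 or at most -2, so actives lie on both sides; inactive = the rest.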

Experiment: Components of the Cytosolic LPS Sensing Pathway: Gene Identification via Genome-wide siRNA Screen;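 also: robust z of the log signal after scaling to non-targeting control siRNA wells of the plate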
Conditions: RAW264.7 macrophages, IL-1a HTRF, actives lie on both sides, screened at 100 nM (by protocol), cells primed 5 h with Pam3CSK4 first
In short: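 Three distinct siRNAs per gene were tested singly at 100 nM in RAW264.7 macrophages. Following Pam3CSK4 priming and 24 hour LipidA transfection, IL-1a secretion was read by HTRF.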

Sequence	z-score
CGGUAGAGUCAGCAUUUGATT against Sez6	-0.231
GCUCCCAUUAUCAUUCAAATT against D3Ertd751e	1.67
GGUUCCCUUUUUCAUCUAATT against 4632433K11Rik	3.08 (active)
GGAAUUUAUUCACCCAGACTT against Sirt2	-1.51
GGAGCUUCUAGACUGUACCTT against Lrmp	2.03 (active)
GGUAACCUGAUGGCUGAAATT against Zfp692	2.79 (active)
GGGUUUCUUGUUGGUUUUATT against Dock5	2.29 (active)
CCGUUAGGUUUUUAUCCAATT against Ube2b	0.193
GGCUUCAUUUACUGUAACGTT against Flrt3	-0.12
GGCUGUGCAAGCAAAACCUTT against Mad1l1	-1.43
GCAAUUUGCUCAUCUCUAATT against Dcc	1.89
CCAAGAGCUGAAACAAGAATT against Ankrd12	-2.01 (active)
GCUUUAUGGAUCUACCAAATT against Fbxl3	1.81
GGUCUAUCGCUUGCUUUUUTT against Abca2	1.67
GGAAUCAGCAAACUCAACCTT against Rnase11	-0.748
GGUCAUGGCUACUUCAUCCTT against Dok7	0.583
GGAAGUAUGUGUUUCUCAGTT against Prr9	-2.41 (active)
GGAAGAUUAUAUUGAGAGATT against Bnip3	1.11
GGCCUUGAAAUCGUUUUUUTT against Tceal8	0.534
GGCUUUUGUCAAACAGCAUTT against Ins1	-2.9 (active)
GCAUCUGGUAAAAGGAGCATT against Rpap1	0.956
GGGCUCUACAGUUUUUAAUTT against Atp5g3	1.31

Sequence	z-score
GCUUGUGCUGAAUUACACCTT against Vps35	2.11 (active)
GCAUCCUUUGUCGAAGUGGTT against Clec18a	-0.495
GGAAGAGCAGGCAUCCAUATT against Ranbp10	-0.294
UAUGACUCCACUCUUCUCUTT against Olfr1158	-2 (active)
CGAGUGCUUCUCUUGACAUTT against Mrpl22	-0.43
CCGUCUAUUAGUGAAGAUGTT against Pex1	0.0157
GGAGAUGAUUGACCGGCUATT against Epc1	-1.03
GCACCAUUUUGAUCGUCAUTT against Olfr519	0.341
GCUCGAACAUAGCAGCAAGTT against BC061195	-2.11 (active)
GGCAAACAUUUCAAAUACATT against Tgm4	2.12 (active)
CGGGCUCAGGUAAAACUCUTT against Ddx31	-0.217
GGCUCCUAGUGAUUAAAAGTT against 4930578I06Rik	0.0788
GCUAUGACUCCAACAUGCGTT against Jaml	0.0115
GGUGAUCUGGACCAAGAUGTT against Lcp1	-0.52
GGGAUGUGAUAGUUCAUAATT against Stil	-0.304
GGGAGUUUCCAGAUGUUUUTT against Gclm	0.0729
GGCUUAUCAGUCCAUGAAGTT against Dhrs11	-0.601
CGAGUUUGACCGGACCAUCTT against Ssna1	2.44 (active)
GGAUUAUAUGCCAAGUGAUTT against Phyh	0.179
CCAAUCCUGAAUAAUGAGATT against Spag17	0.0419
GUACUAGUGGUGACUGCAUTT against Olfr462	-0.0789
GGAGGACCAAGAGGACAUUTT against Tbl3	0.468

Sequence	z-score
GGUCAUUUGUUUUCAGGGATT against Tfdp2	3.07 (active)
CGGAAUGAUCACGACCGAUTT against Nsrp1	0.133
GCCGUAUGGCAGGUAUUUUTT against Tmem266	3.27 (active)
GCCCAUUAAUGGGAUAUAATT against Ccdc134	0.148
CGUAGAGCUCAGAGAAUUCTT against Dhx58	0.614
GGAGUAGCUGUACUCAACATT against Olfr790	-0.246
GGAGAAAUGAAGGUAUACATT against Cert1	-1.12
GGACAGCAGUAAAUAUACUTT against Coq3	0.423
GGAAUUCAUGAAGUAUAACTT against Myo5c	0.941
GGGAUGUGAGGGAAUUAACTT against B4galt3	-1.03
GGAGGGACUUACCACAAGGTT against Timeless	0.282
GGAUUUUGUUCUUACAGUUTT against Nfia	2.8 (active)
GGCGUGAUCGCUCUCCAAUTT against Ncoa5	0.834
GGAACUUAUAUCUGCGCCATT against Gprin3	0.868
GCAGGAAGUACUCCUAUCCTT against Letm2	-0.861
GGAAGAUGAUGUUUUAGGUTT against Pde7a	0.271
CCUACUCAAAUGAAGUUGUTT against Cdk17	-0.384
GCGAGCAUGAAGUUAGUAATT against C230029F24Rik	0.914
GUGGUAAACAGAAUGGUGATT against Ccdc92b	-1
CCCGGUAUUAAAUUUAAUGTT against Aox4	0.807
GGAGAAGUGGUAGAAACUGTT against Brd8	-1.3
GGCCCUAAUUUCAGUAAUATT against Pigv	0.568

Sequence	z-score
GGCACUCAACACCUGUAUATT against Olfr640	-1.34
GGGAUAGGGUUCAAUUAGGTT against Bcl2l13	0.231
GGACAAGAGAACAACUAGUTT against Mrtfb	0.0162
GGAUUUCACAGUCAAAAUUTT against Insrr	-0.825
GCUCUUGACACUAGAGAUUTT against Ap1s3	0.0373
GCCAUUUGAAGUGUUUAAATT against Kctd12	-0.103
GGAUCUGACAAGGUACAAGTT against Acsm5	0.145
GCAAUGCGACGUGCUCUAUTT against Trim67	0.136
CCACGGGAGACAAGAUUCUTT against Hmbs	3.18 (active)
GGUGCUCAUGCAGGUCCAUTT against Slc25a25	-0.356
GCUAAAUUCUUUCCUGAAGTT against Rdx	-1
CGAGGAUUUCUAUCCUGACTT against Ascc1	-0.764
GGUCCUCAAGAUCUUUGUGTT against Extl1	0.0445
GGUUUUCAAAGUCCUGAAUTT against Myo3a	-1.96
CCGAAUCUCUCACGUGCCATT against Rtn4r	-0.474
GGAGAUCCGUCGAAUCAACTT against Anxa4	3.19 (active)
GGAAGUAUUGACGAGUGGGTT against Orai3	0.0813
GGACUUCUAGAGAACUUGUTT against 2900092C05Rik	-1.7
GCAUUUGAUGAAGACUCGATT against Barx2	0.467
GGCAGAAAAUUGUUCUUAUTT against Cpt1a	-1.49
CCACUUUCAGAAACAUUACTT against A2ml1	-1.01
GCCUUGUCUAUAGGACUGUTT against Grm6	-0.00801

Sequence	z-score
CGGAGCAUGAGCCAGAUAUTT against Eipr1	-0.266
GCUAAACAUAAAAAUCGACTT against Garre1	-1.27
GGAUGGUCGAAACAAUAACTT against Stk32b	2.16 (active)
GGGCAAAUGAUAUAAGGAUTT against Ndufa12	-0.585
GGAAGAGUUGGAGAAAAUUTT against Tex46	2
CGACUUCAUAAGGUAUGCATT against Tnfrsf22	-0.793
GGCAUAAACCACUUCCAGCTT against Dedd2	0.342
GGACAAUGUGAUGAAGAUUTT against Fgfr3	-0.843
GGAACCUUCUCCAAAGCAATT against Rpgrip1	-2.45 (active)
GCCCUCAUUUGUCCUACAUTT against Arhgef2	0.202
GCAUACCUCCGUAUUGUGATT against Snx30	-0.868
GGUCCUACAUCUCCUUCGATT against Cars	-0.194
GGAACAUGUCUCCUGAUCUTT against Add3	-1.07
GGAAAACAAGAGAAGGCGCTT against Pom121	0.361
GGCUCACGAGGAACUAAAUTT against Ift52	0.115
GGAUAAAUGCCAUUUUGGATT against Cpeb1	-0.664
GCUAAGUGCUCGAAUCCGATT against Cnppd1	-0.326
CCAUGUCAAUAUAGCUGUCTT against Igfbpl1	2.25 (active)
GUCCGUCUCGGAGAAAUGUTT against Ccdc106	-2.28 (active)
GGCAUUUUUCGGAUUGACATT against Mmp27	-0.807
